13 molecules from PubChem BioAssay (NCI) can be followed below.

Compounds without any hit were thinned out: in the full panel of roughly 83,000, 20% have a hit.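 Cell lines were cultured in 96-well plates, exposed to a single compound concentration, and assessed for percent growth 48 hours later.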 A number with no mark means an inactive call. Active and inactive are the calls of the source. Rule for the calls: active = growth percent below 10; inactive = the rest.

Test in all cases: NCI-60 one-dose screen, 48 h (100 = growth as untreated, 0 = no growth, -100 = all killed)
Conditions in all cases: 10 µM unless noted

The test system of assay [1] is HCT-15 colon.
Assay [2] relates to HT29 colon.
For assay [3], the system named is SNB-75 CNS.
In assay [4] the test system is SNB-19 CNS.
The test system of assay [5] is U251 CNS.
Assay [6] relates to PC-3 prostate.
The test system of assay [7] is SK-MEL-5 melanoma.
The subject of assay [8] is UACC-62 melanoma.
Assay [9] has as its system LOX IMVI melanoma.
Assay [10] has as its system SK-MEL-28 melanoma.

In the case of `Cc1nc2ccccc2c(/C=C/c2ccc(Br)cc2)c1C(=O)/C=C/c1ccccc1`, the growth in [1] was -27.3% (active); in assay [2], -15.1% (active); in [3], 51.3%; in [4], -11.6% (active); in assay [5], -81.9% (active); in assay [6], 19.7%. For the same molecule, the growth in [7] is 6.82% (active); in [8], -5.46% (active); in [9] it was -89.6% (active); in assay [10], 3.46% (active).

In the case of `CC/C(=C(/c1ccc(Cl)cc1)c1ccc(OCCN(CC)CC)cc1)c1ccc(OC)cc1`, the growth in assay [1] was 16.7%; in assay [2] it was -3.6% (active); in assay [3], 97.2%; in assay [4] it was 69.5%; in assay [5], 33.5%; in assay [6] it was 33.9%. The growth was 46.1% in assay [7], 72.8% in assay [8], 42.3% in [9] and 56% in [10].

Consider `O=C(O)c1cc2ccccc2s1`, for which the growth in [1] was 106%; in assay [2], 110%; in assay [3], 97.9%; in assay [4] it was 111%; in assay [5], 95.9%; in assay [6], 96.4%. The growth in assay [7] is 104%; in assay [8] it was 107%; in assay [9], 99.6%; in assay [10], 117%.

Consider `c1ccc(-c2nc(N3CCNCC3)c3oc(-c4ccccc4)nc3n2)cc1`, for which the growth was -75.6% (active) in assay [1]; -26.2% (active) in assay [2]; -95.9% (active) in [3]; -27.9% (active) in [4]; -57% (active) in [5]; -27.9% (active) in [6]. In addition, the growth in assay [7] was -93.3% (active); in assay [8], -82% (active); in assay [9], -81.9% (active); in assay [10], -95% (active).

For `COc1ccc(-c2cn(Cc3ccc4c(Br)cc(Br)c(O)c4n3)nn2)cc1`, the growth in assay [1] is 39.3%; in assay [2] it was 89.5%; in assay [3], 71.6%; in assay [4] it was 96.9%; in [5] it was 97.3%; in assay [6], 91.4%. For the same molecule, the growth is 98.6% in assay [7], 95.6% in assay [8], 49.4% in assay [9] and 96.3% in assay [10].

With `Cn1cc(-c2csc(-c3cn(CCO)c4ccc(F)cc34)n2)c2cccnc21`, the growth in assay [1] was 41.5%; in assay [2], 18.2%; in assay [3], 46.4%; in [4], 69.6%; in assay [5] it was 49.3%; in assay [6], 44.6%. In addition, the growth was 62.9% in [7], 52.4% in assay [8], 44.8% in assay [9] and 74.4% in [10].

Consider `CCCC[N+]1(C)CCN=C1Cc1ccccc1` (stereo not given), for which the growth is 103% in assay [1]; 89.3% in assay [2]; 99.6% in assay [3]; 104% in assay [4]; 95.8% in assay [5]; 87.2% in [6]. Besides, the growth was 97.8% in [7], 96.7% in assay [8], 99.8% in [9] and 110% in assay [10].

Regarding `CCN(CC)c1ccc(/C=N/NC(=O)c2ccccc2Nc2ccnc(C(F)(F)F)c2)c(O)c1`, the growth was 32.6% in assay [1]; 37.7% in [2]; 43.8% in assay [3]; 20.1% in assay [4]; 14.8% in assay [5]; 36% in assay [6]. In addition, the growth in [7] was 3.96% (active); in [8] it was 19.4%; in assay [9], 5.58% (active); in assay [10], 47.9%.

As for `O=C1NCCS(=O)(=O)/C1=C\C=C\c1cccc(C(F)(F)F)c1`, the growth in [1] is 10.2%; in [2], 16.8%; in assay [3], 71.2%; in assay [4] it was 49.6%; in assay [5] it was 36%; in assay [6], 37.5%. For the same molecule, the growth in assay [7] is 34.5%; in assay [8], -15% (active); in [9] it was -73.6% (active); in assay [10], 28.7%.

With `Cc1c(C(=O)C(SC(=S)N2CCOCC2)SC(=S)N2CCOCC2)nnn1-c1ccc([N+](=O)[O-])cc1`, the growth was 89.3% in assay [1]; 92.3% in assay [2]; 94.2% in assay [3]; 96.3% in assay [4]; 95.3% in assay [5]; 96.1% in assay [6]. Besides, the growth in assay [7] is 107%; in assay [8], 88%; in assay [9] it was 108%; in [10], 103%.

For the molecule `[2H]C([2H])([2H])Oc1ccc(/C=C/C(=O)/C=C(O)/C=C/c2ccc(OC([2H])([2H])[2H])c(OC([2H])([2H])[2H])c2)cc1OC([2H])([2H])[2H]`, the growth in assay [1] is 14.3%; in [2], 10.7%; in assay [3], 45.7%; in assay [4] it was 39.2%; in [5], 19.5%; in [6] it was 32.6%. Also, the growth in [7] was 11.6%; in assay [8], 52%; in assay [9], 14.5%; in assay [10], 87.4%.

In the case of `O=c1c2cccc3c(N4CCOCC4)ccc(c32)c2nc3ccccc3n12`, the growth is 81% in assay [1]; 93.7% in assay [2]; 79.1% in [3]; 95.8% in assay [4]; 90.7% in assay [5]; 99.9% in [6]. Also, the growth in [7] was 73.4%; in assay [8], 62.1%; in assay [9] it was 84.8%; in assay [10], 107%.

Turning to `O=C1Nc2ccccc2/C1=C/c1cccn1CCCCCCn1c2ccccc2c(=O)c2ccccc21`, the growth was 23% in assay [1]; 92.9% in [2]; 92.3% in [3]; 97.1% in [4]; 92.4% in [5]; 40.1% in assay [6]. The growth in [7] was 34.7%; in assay [8], 50.3%; in [9] it was 91.2%; in assay [10], 111%.
